Screening results (PubChem)
An excerpt weighted towards active compounds, which were near 1.3% of everything screened.
Efflux pump mplx: blocks antifungal efflux pumps in multiplex yeast assay; S. cerevisiae Candida pump triplex, Nile Red efflux; inhibition, % at 10 µM; hit rate 0.44% among 330,000;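 active = plate passing quality check with inhibition over a set limit, or well fluorescence over plate mean plus 4 SD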;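 also: Nile Red retained in pooled yeast measured as flow cytometry median fluorescence; 0% = buffer negative control and 100% = Enniatin B positive control; higher means more Nile Red kept so more efflux inhibition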
CIT2-GFP yeast: modulators of TOR pathway CIT2-GFP in S. cerevisiae; GFP response vs DMSO, % at 10 µM; S. cerevisiae CIT2-GFP strain, flow cytometry, 3 h; 100 means same as DMSO wells; AID 2029; hit rate 0.065% among 320,000;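 active = GFP response relative to DMSO above a set limit, near the screen mean plus 3 SD, cut at about 150% in these data; inconclusive = Fewer than 70 cells measured for a yeast strain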;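 also: ratio of well median GFP fluorescence to mean of DMSO wells on the plate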
LAP4 TOR yeast: alters LAP4-GFP fluorescence in TOR pathway yeast screen. S. cerevisiae LAP4-GFP multiplex, flow cytometry GFP, 3 h; median GFP as percent of DMSO wells. hit rate 0.34% among 320,000. GFP response vs DMSO, % at 10 µM;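 active = GFP response vs DMSO above a set limit, about the screen mean plus 3 SD, cut at about 150% in these data; inconclusive = under 70 cell events counted for the yeast strain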
RPL19A TOR yeast: alters RPL19A-GFP fluorescence in TOR pathway yeast screen; percent response vs DMSO, % at 10 µM; hit rate 0.3% among 330,000; AID 2025; S. cerevisiae RPL19A-GFP strain, flow cytometry, 3 h; hits give low values;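 active = percent response vs DMSO below 50%; inconclusive = fewer than 70 events counted for the yeast strain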;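 also: median channel GFP fluorescence of the barcoded RPL19A-GFP strain; ratio of sample median GFP to plate DMSO average so 100% = DMSO; lower means less RPL19A-GFP as with rapamycin TOR inhibition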
AGP1 TOR yeast: yeast TOR pathway AGP1-GFP modulation; hit rate 0.02% among 320,000; GFP response vs DMSO, % at 10 µM; S. cerevisiae AGP1-GFP multiplex flow cytometry, 3 h; GFP as percent of DMSO wells;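 active = GFP response relative to DMSO above a set limit, near screen average plus 3 SD, cut at about 150% in these data; inconclusive = fewer than 70 cells counted for the yeast strain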;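 also: median GFP channel fluorescence of the gated AGP1 strain per well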
MEP2 TOR yeast: alters MEP2-GFP fluorescence in TOR pathway yeast screen; hit rate 0.51% among 330,000; GFP response vs DMSO, % at 10 µM; S. cerevisiae MEP2-GFP strain, flow cytometry GFP, 3 h; 100% = DMSO control level;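 active = GFP response versus DMSO above a set limit, roughly screen mean plus 3 SD, cut at about 180% in these data; inconclusive = fewer than 70 cells counted for a yeast strain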;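 also: median GFP fluorescence of the barcode-gated MEP2-GFP cells per well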
* = called active by the depositor; ? = inconclusive; nt = no result shown; + = active, no number; ! = not confirmed by another sample; [ ] = another dose, or the depositor's remark.

SMILES	Efflux pump mplx	CIT2-GFP yeast	LAP4 TOR yeast	RPL19A TOR yeast	AGP1 TOR yeast	MEP2 TOR yeast
COc1ccc(N2CCN(C(=O)CCS(=O)(=O)c3ccc4c(c3)CCN4C(=O)C3CC3)CC2)cc1	0	104	96	94	95	103
Cc1ccc(OCc2ccc(C(=O)Nc3nccs3)o2)cc1C	0	?	76	15*[may fluoresce violet]	?	255*[may fluoresce violet]
CCOC(=O)C1(C)/C(=N/Nc2ccccc2Cl)C(=O)C(=O)N1c1ccccc1 (stereo not given)	0	?	106	41*[may fluoresce violet]	nt	561*[may fluoresce violet]
O=C(COC(=O)/C=C/c1cccc(F)c1)NC1CCCC1	0	85	103	93	92	94
O=C(/C(=C/c1ccccc1)n1cncn1)c1ccc(Cl)cc1Cl	0	70	151*	98	83	88
COc1ccc(/C=N/NC(=O)C2(C)NC(C)(C)Cc3ccccc32)cc1 (stereo not given)	0	148	158*	80	160*	239*
CCCCN(C(=O)CCC(=O)Nc1cc(C)on1)C(C(=O)NC1CCCC1)c1ccccc1OCC (stereo not given)	0	?	85	70	?	420*[may fluoresce violet]
O=C1c2ccccc2CCc2ccc(Br)cc21	0	97	98	96	98	89
CCN(CC)S(=O)(=O)c1ccc(N2CCN(C)CC2)c(NC(=O)c2cc(=O)c3ccccc3o2)c1	0	?	?	39*[may fluoresce violet]	?	?
O=C(NN1C(=O)/C(=C/C=C/c2ccco2)SC1=S)c1ccncc1	1.1*	106	114	95	107	99
C/C(CC(=O)Nc1cc(C)ccn1)=N\NC(=O)c1cccc(F)c1	0	91	93	70	14	183*
O=C(COc1ccc(F)cc1Cl)Nc1ccccc1C(=O)N1CCCCC1	0	95	90	100	98	97
CC(=O)C1=C(O)C(=O)N(CCC(=O)O)C1c1cccc(F)c1 (stereo not given)	0	?	91	69	21	200*[may fluoresce violet]
Oc1ccc(Cl)cc1C=Nc1ccccc1Br	0	100	113	103	101	96
COc1ccc(CNC(=O)CCCn2c(=S)[nH]c3cc4c(cc3c2=O)OCO4)cc1	0	93	95	98	99	100
Cc1c(Cl)cccc1NC(=S)N=Nc1c(O)n(CN2CCOCC2)c2ccccc12	29*	98	93	102	94	96
Brc1cc2c(cc1Br)OCCOCCOCCOCCO2	0	nt	97	93	97	100
CCOc1ccc(C(=O)Nc2ccc(NC(=O)c3ccccc3)c(C)c2)cc1[N+](=O)[O-]	0	103	100	92	87	118
CS(=O)(=O)N1CCCC(C(=O)N2CCN(c3cccc(Cl)c3)CC2)C1 (stereo not given)	0	106	105	101	105	103
CN1CCN(C(c2ccc(C(F)(F)F)cc2)c2cc(Cl)c3cccnc3c2O)CC1 (stereo not given)	0	?	202*[may fluoresce violet]	57	?	162
CCOc1ccccc1N1CC(C(=O)Nc2ccccc2CC)CC1=O (stereo not given)	0	105	103	103	105	103
CCCc1cc(=O)n2[nH]c(NC(=O)c3ccco3)nc2n1	0	101	99	104	103	102
CCn1nc(C)c(/C=N/NC(=O)c2ccc3c(c2)c(C)c(C)n3Cc2ccccc2)c1C	0	?	98	22*[may fluoresce violet]	?	279*[may fluoresce violet]
Cc1ccc2nc(NC(=S)NC(=O)c3ccco3)sc2c1	0	?	64	40*[may fluoresce violet]	?	125
COc1cc([N+](=O)[O-])cc(/C=N/NC(=O)Cn2nc(C)cc2C)c1O	0	101	102	105	104	103
SMILES	Efflux pump mplx	CIT2-GFP yeast	LAP4 TOR yeast	RPL19A TOR yeast	AGP1 TOR yeast	MEP2 TOR yeast
Cn1c(C(=O)NCCC2=CCCCC2)cc2c(=O)n3ccccc3nc21	0	99	109	95	103	109
Cc1ccc(S(=O)(=O)O/N=C2\CCCc3ccccc32)cc1	0	111	102	101	105	102
Cc1csc2c(=O)sc(NC(=O)c3cccs3)nc12	0	?	88	48*[may fluoresce violet]	22	596*[may fluoresce violet]
CNC(=O)c1c(NC(=O)CCS(=O)(=O)c2ccc(Cl)cc2)sc2c1CCN(C(=O)OC)C2	0	111	106	101	105	110
CC(C)C1N(C(N)=S)N=CC1(C)C (stereo not given)	0	nt	nt	49*[may fluoresce violet]	nt	664*[may fluoresce violet]
Cc1ccccc1N(C(=O)CCCC(=O)Nc1ccccn1)C(C(=O)NC1CCCC1)c1ccc(O)cc1 (stereo not given)	0	104	100	99	105	107
O=S1(=O)CC=C(CSc2nc3ccccc3[nH]2)C1	0	100	99	102	103	101
COc1ccc(-c2ccc3nnc(SCC(N)=O)n3n2)cc1	0	95	98	96	97	92
N#Cc1cc([N+](=O)[O-])ccc1NCCCn1ccnc1	0	97	102	93	94	93
Cc1ccc(C(=O)N2c3ccccc3NC(=O)C2C)cc1 (stereo not given)	0	nt	212*	103	102	247*
Cc1ccc(C(=O)N/N=C/c2ccc([N+](=O)[O-])s2)cc1	0	90	106	101	92	102
Cc1cc(OCC(O)CN2CCc3ccccc3C2)ccc1Cl (stereo not given)	0	108	95	100	107	108
CCc1nnc(NC(=O)CSc2nnc(C3CCCCC3)n2-c2cccc(Cl)c2)s1	0	199*	343*	49*	198*	+
Cc1cc(-c2n[nH]c(=S)n2/N=C/C=C/c2ccco2)n[nH]1	0	?	82	37*[may fluoresce violet]	?	396*[may fluoresce violet]
Cc1ccc(CC(=O)NCC(O)c2ccccc2)cc1 (stereo not given)	0	?	85	46*[may fluoresce violet]	?	284*[may fluoresce violet]
CC1CCN(C(=O)COc2ncnc3ccccc23)CC1	0	?	74	46*[may fluoresce violet]	?	289*[may fluoresce violet]
Cc1cc(=S)nc(-c2ccccn2)[nH]1	0	63	146	74	95	103
COc1c(O)c(=O)n2c3ccccc3c3ccnc1c32	0	?	97	24*[may fluoresce violet]	17	211*[may fluoresce violet]
